These results are taken from PubChem BioAssay (Tox21).

SMILES strings stand for the structures. Results filed as inconclusive are left out. A number with no mark means an inactive call. Calls follow the shape of the dose curve; as a rule, active = well fitted cell-killing curve with a large enough effect in the repeat runs; inconclusive = weak or mixed curves, or effect the other way; inactive = flat fitted curve, though single readings scatter.
% is scaled to controls: 0 for no effect and ±100 for the full control effect.

A short description of the assay: qHTS RealTime-Glo MT Cell Viability Assay in HEK293 cells - 24 hour (AID 1224886). Also: top concentration of the series differs between compounds; nearly all actives have a fitted effect of over 50% in size. Conditions: RealTime-Glo luminescence; series mostly up to 76.8 µM; activity change, negative = cytotoxicity: at the top concentration. A digest of the protocol: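 Quantitative high-throughput screen of the Tox21 10K library in HEK293: cells and RealTime-Glo reagents plated together, compound added at 5 h, luminescence monitored through 40 h at 37 C.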
Background: In qHTS, concentration-response curves come from the screen itself.
On to `O=c1oc2c(O)c(O)cc3c(=O)oc4c(O)c(O)cc1c4c23`, for which the activity change, negative = cytotoxicity was -7.55% [at 15.8 µM].

`Cc1nnc(SCC2=C(C(=O)O)N3C(=O)[C@@H](NC(=O)Cn4cnnn4)[C@H]3SC2)s1`: the “activity change, negative = cytotoxicity” value is 3.47% [at 35.3 µM].

As to `Cc1cc(S(=O)(=O)O)c(N)cc1Cl`, the “activity change, negative = cytotoxicity” value is 0.753%. In the case of `COc1cc(C)ccc1C(C)C` it was 7.98%; in that of `Cc1ccsc1C(=CCCN1CCC[C@@H](C(=O)O)C1)c1sccc1C`, -0.439% [at 35.3 µM]; in that of `C=CC1CO1` (centres undefined), 7.1%. The result for `CNCCC(Oc1ccccc1OC)c1ccccc1` (centres undefined) reads -20.4% [at 35.3 µM]; that for `FC(F)(F)C(F)(F)C(F)(F)C(F)(F)C(F)(F)C(F)(F)C(F)(F)C(F)(F)Br`, 1.91% [at 35.3 µM]; that for `CCN(CC)C(=O)N(CC)CC`, 11%.

`CN(CC1(C)CCCO1)S(=O)(=O)c1ccc(Cl)c(S(N)(=O)=O)c1` (centres undefined): the “activity change, negative = cytotoxicity” value is 2.73% [at 35.3 µM]. Take `O=CCCc1ccccc1`: the “activity change, negative = cytotoxicity” value was 0.5%. With `CN1C(=O)CC(c2ccccc2)C1=O` (centres undefined), the “activity change, negative = cytotoxicity” value was 4.03% [at 35.3 µM]. In the case of `CCCN(CCC)C(=O)C(CCC(=O)O)NC(=O)c1ccccc1` (centres undefined) it was 5.85% [at 35.3 µM]; in that of `CC(=O)Nc1ccc(C)c(Cl)c1`, -13.3%.

As to `CCCCN1C[C@H](O)[C@@H](O)[C@H](O)[C@H]1CO`, the “activity change, negative = cytotoxicity” value was 1.95% [at 35.3 µM].

`Cc1cccc(C)c1NC(=O)CN1CCCCCC1`: the “activity change, negative = cytotoxicity” value is 0.935% [at 35.3 µM]. The result for `CO[C@@]1(NC(=O)CSCC#N)C(=O)N2C(C(=O)O)=C(CSc3nnnn3C)CS[C@@H]21` reads 5.08% [at 35.3 µM]; that for `FC(F)(F)C(Cl)(Cl)Cl`, 0.569%.

Regarding `CCC(=O)Nc1ccc(O)cc1`, the “activity change, negative = cytotoxicity” value was 3.79% [at 35.3 µM]. In the case of `N#Cc1ccc(C(c2ccc(C#N)cc2)n2cncn2)cc1` it was 3.19% [at 35.3 µM]; in that of `CCOc1ccc2nc(N)sc2c1`, -2.07%.

Turning to `Cc1ccc([N+](=O)[O-])cc1Cl`, the “activity change, negative = cytotoxicity” value is -0.423%. In the case of `CCCCCCC`, the “activity change, negative = cytotoxicity” value is -19%. `CCc1cc(Cl)c(OC)c(C(=O)NC[C@@H]2CCCN2CC)c1O`: the “activity change, negative = cytotoxicity” value is -10.4% [at 35.3 µM]. For `CC(C)O`, the “activity change, negative = cytotoxicity” value is 0.428%. Take `CC(CNC1CCCCC1)OC(=O)c1ccccc1` (centres undefined): the “activity change, negative = cytotoxicity” value was -12% [at 35.3 µM]. On to `CC(=O)OC1C2(C)CCC(C2)C1(C)C` (centres undefined), for which the “activity change, negative = cytotoxicity” value is -2.69%. Regarding `COc1ccc(S(=O)(=O)Nc2nnc(CC(C)C)s2)cc1`, the “activity change, negative = cytotoxicity” value was 8.53% [at 35.3 µM]. In the case of `NC/C=C/C(=O)O` it was 3.15% [at 35.3 µM].

With `C1CSCCS1`, the “activity change, negative = cytotoxicity” value is -0.958%. In the case of `C[C@]12C(=O)OC(=O)[C@H]1[C@H]1C=C[C@@H]2C1` it was 13.2%. The result for `OCCN(CCO)CCN(CCO)CCO` reads 2.98%. The result for `O=S(=O)(O)C(F)(F)F` reads 3.4%; that for `CC(C)NCC(O)COc1ccc(CCOCC2CC2)cc1` (centres undefined), -3.63% [at 35.3 µM]; that for `NC1=NCC2c3ccccc3Cc3ccccc3N12` (centres undefined), -10.3% [at 35.3 µM]. For the compound `CC(C)(CO)[C@@H](O)C(=O)NCCC(=O)O`, the “activity change, negative = cytotoxicity” value was 13.6%.

Consider `CCCCNC(=S)NCCCC`, for which the “activity change, negative = cytotoxicity” value is -17.3%. Take `CC(C)CCCCCCc1ccc(OCCOCCO)cc1`: the “activity change, negative = cytotoxicity” value was 7.98%.

Regarding `CC(=O)O[C@H]1CC[C@@]2(C)C(=CC[C@@H]3[C@@H]2CC[C@]2(C)C(C(C)=O)=CC[C@@H]32)C1`, the “activity change, negative = cytotoxicity” value is -26.3% [at 35.3 µM].
